{"source": "PubChem BioAssay AID624305", "about": "(National Center for Advancing Translational Sciences (NCATS), 2012)", "note": "Records with an inconclusive call do not appear. Where a call stands in place of a potency, no number is given. A number with no mark means an inactive call. Calls of active or inactive are those of the source. Calls come from the whole dose curve; as a rule, active = well fitted activation curve with a large enough effect; inconclusive = small, poorly fitted or top-dose-only effect; inactive = no such curve, though single readings can be large or run the other way. Potency is the fitted concentration of half-maximal effect."}
{"test": "qHTS assay for re-activators of p53 using a Luc reporter: Hit Validation; note: nearly all actives have a fitted effect of over 75% in size", "settings": "p53-responsive luciferase reporter cells, luminescence, H1299 line expressing heat-sensitive Ala138Val p53; series mostly up to 46.1 µM", "how_it_was_run": "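H1299 (p53-null) cells stably carrying p53-A138V and a BP100-luciferase reporter, 1000 cells/well, treated 24 h at 37 deg C. Compounds at several concentrations, 1:5 dilution; nocodazole control; luminescence read after 10 min with detection reagent.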"}
{"molecule": "O=C(Nc1nc(-c2cccs2)cs1)c1ccc([N+](=O)[O-])o1", "Potency": "20.6 µM (active)"}
{"molecule": "COCC(=O)Nc1nnc(COc2ccccc2)s1", "Potency": "inactive"}
{"molecule": "Cc1cc(C(=O)COC(=O)c2ccc(O)cc2)c(C)n1CC(F)(F)F", "Potency": "20.6 µM (active)"}
{"molecule": "CC(C)C(=O)Nc1ccc(-c2nc3cccnc3o2)cc1", "Potency": "0.366 µM (active)"}
{"molecule": "CCCCNC(=S)N(Cc1c(C)noc1C)c1ccccc1", "Potency": "inactive"}
{"molecule": "Cc1ccc(C(=O)CC(Nc2ccc(F)cc2)c2ccccc2)cc1", "note": "(stereo not drawn)", "Potency": "inactive"}
{"molecule": "CN(CC(=O)Nc1ccc(Cl)c(Cl)c1)C(=O)C1CCCC1", "Potency": "inactive"}
{"molecule": "CCCCc1ccc(NC(=S)N2CCCC(CO)C2)cc1", "note": "(stereo not drawn)", "Potency": "0.651 µM (active)"}
{"molecule": "CCCCC(=O)N1CCCC(C)C1", "note": "(stereo not drawn)", "Potency": "inactive"}
{"molecule": "COc1ccccc1NS(=O)(=O)c1ccc(C(=O)Nc2ncccc2O)cc1", "Potency": "inactive"}
{"molecule": "Nn1cnnc1N/N=C\\c1ccc(-c2ccccc2[N+](=O)[O-])o1", "Potency": "inactive"}
{"molecule": "COc1ccc(-c2cc(=O)c3ccccc3s2)cc1", "Potency": "4.11 µM (active)"}
{"molecule": "Cc1ccc(OCCN2CCOCC2)cc1C", "Potency": "inactive"}
{"molecule": "O=C(NCC1CCCO1)c1ccc(NC(=O)c2cccc([N+](=O)[O-])c2)cc1", "note": "(stereo not drawn)", "Potency": "inactive"}
{"molecule": "Cc1ccc2oc(-c3ccc(C)c(NC(=S)NC(=O)c4cccs4)c3)nc2c1", "Potency": "4.61 µM (active)"}
{"molecule": "O=C(NC1CCCCC1)c1ccc(-c2ccccc2F)o1", "Potency": "3.66 µM (active)"}
{"molecule": "C/C(=N\\NC(=O)c1ccc(F)cc1)c1ccccn1", "Potency": "2.06 µM (active)"}
{"molecule": "CSCCC(NC(=O)c1ccc(Cl)cc1Cl)C(=O)N1CC(C)OC(C)C1", "note": "(stereo not drawn)", "Potency": "inactive"}
{"molecule": "Cc1ccc(-n2c(C)cc(C(=O)CSc3nnc4ccccn34)c2C)cc1", "Potency": "6.51 µM (active)"}
{"molecule": "O=C1NCCCc2c1oc1ccc(O)cc21", "activation": "41% [at 9.22 µM]"}
{"molecule": "Cc1ccccc1S(=O)(=O)Nc1nc2ccccc2nc1N1CCc2ccccc2C1", "Potency": "inactive"}
{"molecule": "O=C(/C(=N/N=C/c1ccc(O)c(O)c1)c1ccccc1)c1ccccc1", "Potency": "inactive"}
{"molecule": "C/C(=N\\N=c1/scc(C)n1Cc1ccco1)c1cccc([N+](=O)[O-])c1", "Potency": "inactive"}
{"molecule": "Nc1cccc(-c2nc3ccc(C(=O)c4ccccc4)cc3[nH]2)c1", "Potency": "2.06 µM (active)"}
{"molecule": "Nc1ccc(-c2cnc(-c3ccc(N)cc3)nc2)cc1", "Potency": "0.291 µM (active)"}
{"molecule": "O=C(CC1SC(N2CCCC2)=NC1=O)Nc1ccc(C(=O)Nc2ncccc2O)cc1", "note": "(stereo not drawn)", "Potency": "16.4 µM (active)"}
{"molecule": "COc1cc(CN2CCCCC2C(=O)Nc2ccc(Oc3ccccc3)nc2)ccc1O", "note": "(stereo not drawn)", "Potency": "inactive"}
{"molecule": "Clc1cccc(Cl)c1CSc1nnc2ccccn12", "Potency": "inactive"}
{"molecule": "NNC(=O)c1cccc(O)c1", "Potency": "inactive"}
{"molecule": "COc1ccc2oc(-c3cccc(NC(=O)CSc4ccc(Cl)cc4)c3)nc2c1", "activation": "-2.44% [at 9.22 µM]"}
{"molecule": "COc1ccc(N2CCN(CC(=O)Nc3ccc(C)cc3)CC2)cc1", "Potency": "inactive"}
{"molecule": "C/C(=N\\NC(=S)NC1CCCCC1)c1ccccc1", "Potency": "inactive"}
{"molecule": "O=C(Nc1ncc(Cc2ccccc2)s1)c1cccs1", "Potency": "2.59 µM (active)"}
{"molecule": "O=C(COC(=O)c1ccc(F)cc1)NC1CC1", "Potency": "inactive"}
{"molecule": "O=C(NCCC1=CCCCC1)c1ccc([N+](=O)[O-])cc1", "Potency": "2.59 µM (active)"}
{"molecule": "O=C(COC(=O)c1ccc(-c2nnc(-c3ccccc3)o2)cc1)c1ccccc1", "Potency": "2.91 µM (active)"}
{"molecule": "CCCN1CCC(=NNC(=O)CSc2cc(C)c(Br)cc2C)CC1", "Potency": "inactive"}
{"molecule": "COc1ccc([N+](=O)[O-])cc1NC(=O)C1CCCCC1C(=O)O", "note": "(stereo not drawn)", "Potency": "inactive"}
